# High-throughput results (PubChem BioAssay)
# Sampled rows, rich in hits. Any-hit rate of the full collection: about 3.5%.
# ANO1 activ: activates or potentiates the mouse TMEM16A chloride channel | Q8BHY3 | HEK293 TMEM16A/YFP-H148Q/I152L, iodide quench fluorescence; active compounds read low | B-score at 10 µM | 340,000 compounds, 0.3% hits | AID 623877;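 active = fluorescence-ratio B-score plate-corrected deviation score at least 3 library SD below zero, with starting fluorescence score within 5 deviations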;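 also: channel opened by trigger with iodide after compound preincubation; score built on the fluorescence ratio of max minus min over baseline; more negative score means more quench and so TMEM16A activation or potentiation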
# Kir21 inh: Kir2.1 (mouse) channel inhibition. P35561. HEK293-Kir2.1, FluxOR thallium flux fluorescence; active compounds read low. B-score at 10 µM. 310,000 compounds, 0.85% hits. AID 1672;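 active = fluorescence ratio B-score at or below minus 3 SD of library scores, with starting-brightness B-score within 2 SD, cut at about -4.2 in these data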;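 also: channel flux triggered by added potassium and thallium sulfate stimulus; B-score of peak minus minimum fluorescence over baseline after thallium stimulus; more negative B-score means stronger Kir2.1 block with less thallium influx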
# ANO1 block: blocks the mouse calcium-activated chloride channel TMEM16A; Q8BHY3; HEK293 TMEM16A/YFP iodide influx fluorescence, ionomycin; normalized B-score (activity score, 25-100; higher = stronger inhibition) at 10 µM; 310,000 compounds, 1.2% hits; AID 588511;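 active = ratio plate-corrected score three or more library SD toward inhibition, starting fluorescence score within five deviations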;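 also: score derived from kinetic fluorescence span divided by baseline fluorescence per well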
# KCNK3 block: human KCNK3 channel inhibition, primary screen; CHO-KCNK3 thallium flux, FluxOR fluorescence; active compounds read low; 340,000 compounds, 0.84% hits; O14649; B-score at 10 µM; AID 602410;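 active = B-score under library mean minus 4 SD, starting fluorescence ratio at most library mean plus 5 SD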;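 also: more negative B-score means stronger inhibition of thallium flux through KCNK3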
# Target sequence (O14649 whole entry, looked up): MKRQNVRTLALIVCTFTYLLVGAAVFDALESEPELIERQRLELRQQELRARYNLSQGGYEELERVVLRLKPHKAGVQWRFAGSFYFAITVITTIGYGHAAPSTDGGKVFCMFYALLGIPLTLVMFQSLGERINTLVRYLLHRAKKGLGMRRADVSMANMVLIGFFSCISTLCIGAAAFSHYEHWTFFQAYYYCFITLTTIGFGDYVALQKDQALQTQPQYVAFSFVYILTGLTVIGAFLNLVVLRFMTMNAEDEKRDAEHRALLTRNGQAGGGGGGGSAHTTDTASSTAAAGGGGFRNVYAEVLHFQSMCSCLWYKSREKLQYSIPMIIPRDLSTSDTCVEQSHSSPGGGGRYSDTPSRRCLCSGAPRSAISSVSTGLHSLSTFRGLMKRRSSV
# KCNK9 block: human KCNK9 channel inhibition; Q9NPC2; HEK293 KCNK9, FluxOR thallium flux fluorescence; active compounds read low; B-score at 10 µM; 310,000 compounds, 1.2% hits; AID 488922;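 active = ratio B-score over 3 SD below the library mean, with starting fluorescence within 5 SD of its mean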;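 also: negative B-score means less thallium flux so channel inhibition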
# KCNK9 inh conf: human KCNK9 inhibitor confirmation; shares compounds with KCNK9 block; HEK293 KCNK9 cells, FluxOR thallium flux fluorescence; inhibition, % at 10 µM; 4,900 compounds, 43% hits;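 active = thallium signal inhibited by more than 5 SD of the compound-free buffer control wells, on both duplicate plates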;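 also: 0% = assay buffer control wells without compound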
# Kir21 sel: mouse Kir2.1 off-target activity of KCNK9 modulators. AID 492993. Kir2.1 cells, FluxOR thallium flux fluorescence. inhibition, % at 10 µM. 4,900 compounds, 4% hits. shares compounds with KCNK9 block;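 active = thallium signal drop more than 5 SD beyond the mean of the no-compound control wells, seen in both duplicate plates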;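 also: signal is fluorescence rise after thallium addition divided by baseline fluorescence; plate controls were assay buffer only for no effect and full block by chlorpromazine control for full effect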
# HEK293 Tl ctr: non-induced cell nonspecific activity of KCNK9 modulators; shares compounds with KCNK9 block; non-induced KCNK9-HEK293, FluxOR thallium flux; inhibition, % at 10 µM; 4,900 compounds, 40% hits;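 active = thallium signal drop beyond 5 SD of the untreated control mean, on both duplicate plates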;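 also: plate controls were buffer only IC0 wells for no effect and SID17386958 at its maximal inhibitory level for full effect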
# Starred values were filed as active, the others as inactive; i = inactive; / = no result shown.
SMILES,ANO1 activ,Kir21 inh,ANO1 block,KCNK3 block,KCNK9 block,KCNK9 inh conf,Kir21 sel,HEK293 Tl ctr
Cc1ccc(Sc2nc(-c3ccccc3)nnc2C(F)(F)F)cc1,i,1.2,i,i,i,i,i,i
COc1ccc2nc(SCC(=O)Nc3ccc4c(c3)CCC4)[nH]c2c1,i,-1.1,i,i,i,i,i,i
COc1ccc(C(=O)NC(=S)Nc2ccc(CN3CCOCC3)cc2)cc1Cl,i,0.94,i,i,i,i,i,i
N#C/C(=N\Nc1ccc(Cl)c(Cl)c1)C(=O)C1CC1,i,0.15,i,i,i,/,/,/
CC1=NN(Cc2ccccc2)C(=O)C1C(c1ccc(Cl)cc1)C(C#N)C#N (configuration not stated),i,-5.5*,i,i,i,/,/,/
CC(c1ccccc1)N1C(=O)c2ccccc2C1O (configuration not stated),i,0.17,i,i,i,/,/,/
Cc1cccc(C)c1OCCCn1ccnc1,i,-0.37,i,i,i,/,/,/
Cc1cccc(CC(=O)NCCS(=O)(=O)N2CCN(c3cccc(Cl)c3)CC2)c1,i,0,i,i,i,/,/,/
N#Cc1cc(N)ccc1Sc1ccc(Cl)cc1,i,0.18,i,i,-8.5*,38%*,i,32%*
COc1ccc(-c2nn(C)c3sc(C(=O)NCc4ccco4)cc23)cc1OC,i,0.64,i,i,i,/,/,/
CC(C)CC(=O)C1CCCN(C(=O)c2ccc3oc(Cc4ccccc4)nc3c2)C1 (configuration not stated),i,1.2,i,i,i,i,i,i
COc1ccc(NC(=O)c2ccc(-c3ccc([N+](=O)[O-])cc3)o2)cc1OC,i,-0.13,i,i,-16*,56%*,i,26%*
Cc1ccc(C2Nc3ccccc3NC3=C2C(=O)CC(C)(C)C3)c(O)c1 (configuration not stated),i,0.57,i,i,i,/,/,/
O=C(NCCc1ccc(Cl)cc1)c1cccc(NC2=NC3CS(=O)(=O)CC3S2)c1 (configuration not stated),i,-3,i,i,i,/,/,/
COc1ccc(-n2c(Cc3cccn3C)nnc2SCC(=O)Nc2cccc(Cl)c2)cc1,i,1.8,i,i,i,i,i,i
CCOC(=O)C(Cc1c[nH]c2ccc([N+](=O)[O-])cc12)(NC(C)=O)C(=O)OCC,i,/,/,i,/,/,/,/
O=C(c1ccc(C(F)(F)F)cc1)N1CCC(=O)N(C(COCc2ccccc2)Cc2ccccc2)CC1 (configuration not stated),i,-2,i,i,i,/,/,/
CCN(CC)S(=O)(=O)c1ccc(C)c(NC(=S)Nc2cccc(S(=O)(=O)N3CCCCCC3)c2)c1,i,-2.7,i,i,i,i,i,i
Cc1sc2nc(SCC(=O)NCCO)n(C)c(=O)c2c1C,i,2,i,i,i,/,/,/
COc1ccc(C2CC(c3ccccc3)=NN2C(=O)COC(=O)C2(C)CC2(Cl)Cl)cc1 (configuration not stated),i,1.5,i,i,i,i,i,i
O=C(NCCNCc1ccc(F)cc1)c1ccco1,i,-1.4,i,i,i,/,/,/
O=C1NC(=O)/C(=C\c2ccccc2OCc2ccccc2)S1,i,0.01,i,i,i,/,/,/
C=C(C)Cn1c(SCC#N)nc2ccccc2c1=O,i,-0.07,i,i,i,/,/,/
CCN1C(=O)[C@H]2[C@@H](c3ccc(-c4cccc(Cl)c4)c(OC)c3)N3CCCC[C@@]3(C(=O)OC)[C@H]2C1=O,i,/,/,i,/,/,/,/
CCOc1ccc(S(=O)(=O)NCCc2cn3ccccc3n2)cc1,i,-1.8,i,i,i,/,/,/
SMILES,ANO1 activ,Kir21 inh,ANO1 block,KCNK3 block,KCNK9 block,KCNK9 inh conf,Kir21 sel,HEK293 Tl ctr
COCCn1c(SCC(=O)NCC2CCCO2)nc2c(c1=O)SCC2 (configuration not stated),i,-0.08,i,i,i,/,/,/
C=CCN1CN=C(NS(=O)(=O)c2ccc(NC(C)=O)cc2)NC1,i,-0.05,i,i,-10*,i,i,i
Cc1nn2c(N3CCN(c4ccccn4)CC3)cc(C(C)C)nc2c1-c1ccccc1,i,-0.47,/,i,-12*,63%*,i,38%*
O=C(Nc1cscc1S(=O)(=O)c1ccccc1)c1ccccc1Cl,i,-1.8,i,i,-8.6*,41%*,i,34%*
O=C(c1cccc(C(F)(F)F)c1)N1CCOC12CCN(c1ncc(C(F)(F)F)cc1Cl)CC2,i,-2.5,i,i,i,i,i,i
COC(=O)c1c(C(=O)OC)c(-c2ccc(C)cc2)n2c1CCC2,i,-0.69,i,i,i,/,/,/
Cc1cc(C)n(-c2ccc(NC(=O)C3CCCCN3C(=O)c3ccc(C)s3)cc2)n1 (configuration not stated),i,1.8,i,i,i,/,/,/
CCN(Cc1ccncc1)C(=O)c1cc(COc2ccc(F)cc2Cl)on1,i,-1.4,i,i,i,/,/,/
COc1ccc(-c2nc(SCc3ccccc3)n(S(C)(=O)=O)n2)cc1,i,0.68,i,i,i,/,/,/
Cc1ccc(S(=O)(=O)N2CC(=O)N3CCN(CCN)C3C2)cc1 (configuration not stated),i,/,/,i,/,/,/,/
Cc1ccc(C)c(-c2cc(C(=O)N/N=C/c3cccnc3)c3ccccc3n2)c1,i,-1.2,i,-9.9*,-13*,54%*,i,32%*
Cc1nn2c(-c3ccccn3)ccnc2c1Cl,i,-0.05,i,i,i,/,/,/
